The campaign covered roughly 31,000 compounds. About 360 (1.2%) were called active. The rule behind the calls is not given here. Many of the other results were omitted from the sample, so actives are more common in it than they were.

The values below come from PubChem BioAssay AID624137 (Broad Institute, 2012).

The target of the test is DNA-binding protein inhibitor ID-4 (Homo sapiens) (UniProt P47928). Briefly: PubChem AID 624137.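 Note: a binder raises fluorescence above local background on the spot.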 The note with it: small molecule microarray, Flag-ID4 binding, fluorescence F/B.
Chain of DNA-binding protein inhibitor ID-4 (Homo sapiens) (P47928 whole entry, looked up): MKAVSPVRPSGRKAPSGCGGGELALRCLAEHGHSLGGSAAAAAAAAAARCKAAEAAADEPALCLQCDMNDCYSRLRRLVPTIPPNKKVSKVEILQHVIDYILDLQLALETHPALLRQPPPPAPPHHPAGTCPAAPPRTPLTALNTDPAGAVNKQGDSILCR
For `COCC(=O)Nc1ccc2c(c1)[C@H]1C[C@H](CC(=O)NCc3cccnc3)O[C@H](CO)[C@H]1O2`, the compound was called inactive. On to `C[C@@H]1CN([C@H](C)CO)C(=O)c2cc(C#CC3CCCC3)cnc2O[C@H]1CN(C)C(=O)C1CC1`, for which the compound was called inactive. As for `O=C(C[C@@H]1CC[C@H](NC(=O)C2CCC2)[C@@H](CO)O1)NC1CCCCC1`, the entry is “inactive”.

As for `O=C(C[C@@H]1C=C[C@@H](NC(=O)C2CCC2)[C@H](CO)O1)NCC1CC1`, the compound was called inactive. In the case of `CCCN(C)C[C@@H]1Oc2cc(-c3ccc(C)cc3)ccc2S(=O)(=O)N([C@@H](C)CO)C[C@H]1C`, the result was inactive. Turning to `C[C@@H]1CN([C@H](C)CO)C(=O)c2cc(-c3cccc(F)c3)cnc2O[C@@H]1CN(C)C`, the compound was classed as inactive. The result for `O=C(C[C@@H]1C=C[C@H](NC(=O)Nc2ccccc2F)[C@H](CO)O1)NCc1ccc(F)cc1` reads “inactive”; that for `CC(C)CC#Cc1cnc2c(c1)C(=O)N([C@H](C)CO)C[C@H](C)[C@@H](CN(C)Cc1ccccc1C(=O)O)O2`, “inactive”.

In the case of `O=C(C[C@@H]1C[C@H]2c3cc(NC(=O)C4CCOCC4)ccc3O[C@H]2[C@H](CO)O1)NCc1ccc2c(c1)OCO2`, the compound was called inactive. The result for `C[C@@H]1CN([C@@H](C)CO)S(=O)(=O)c2ccc(C#CCC3CCCC3)cc2O[C@@H]1CN(C)C` reads “inactive”; that for `C[C@@H]1CN([C@@H](C)CO)C(=O)Cc2cc(NC(=O)CCN3CCOCC3)ccc2O[C@@H]1CN(C)C(=O)Nc1cccc2ccccc12`, “active”.

As to `C/C=C/c1ccc2c(c1)O[C@H](CN(C)C)[C@H](C)CN([C@H](C)CO)S2(=O)=O`, the compound was called inactive. As for `C[C@@H]1CN([C@H](C)CO)C(=O)c2ccccc2-c2ccccc2CO[C@@H]1CN(C)S(=O)(=O)CC(F)(F)F`, the result was inactive.

For the compound `O=C(C[C@@H]1C[C@@H]2c3cc(NS(=O)(=O)c4ccc(F)cc4)ccc3O[C@@H]2[C@@H](CO)O1)N1CCOCC1`, the result was inactive.

As to `O=C(C[C@@H]1CC[C@@H](NS(=O)(=O)c2ccc(F)cc2)[C@H](CO)O1)NCc1ccc(Cl)c(Cl)c1`, the compound was classed as inactive. The result for `CNC[C@@H]1Oc2cc(C#Cc3ccc(F)cc3)ccc2S(=O)(=O)N([C@@H](C)CO)C[C@H]1C` reads “inactive”; that for `Cc1cccc(NC(=O)CSc2nnc(-c3ccccc3)n2C2CCCCC2)c1C`, “inactive”; that for `CC(=O)N(C)C[C@H]1Oc2ncc(-c3cccc(F)c3)cc2C(=O)N([C@@H](C)CO)C[C@H]1C`, “inactive”.

As for `CCCN(C)C[C@@H]1Oc2ncc(C#CC3CC3)cc2C(=O)N([C@H](C)CO)C[C@H]1C`, the result was inactive.

As for `CC(C)CC#Cc1cnc2c(c1)C(=O)N([C@H](C)CO)C[C@H](C)[C@@H](CN(C)Cc1ccccc1)O2`, the call was inactive. As for `CNC[C@H]1Oc2ncc(-c3ccccc3F)cc2C(=O)N([C@H](C)CO)C[C@H]1C`, the entry is “inactive”. Take `CC(C)c1cn(CC[C@@H]2CC[C@@H](NC(=O)C3CCC3)[C@@H](CO)O2)nn1`: the result was inactive. As for `CC(C)C#Cc1ccc2c(c1)O[C@H](CN(C)Cc1ccccc1)[C@H](C)CN([C@@H](C)CO)S2(=O)=O`, the result was inactive. As for `COc1cc(S(=O)(=O)NCCN2CCOCC2)ccc1Br`, the entry is “inactive”; as for `CCNC(=O)C[C@@H]1CC[C@H](NC(=O)C2CCC2)[C@@H](CO)O1`, “inactive”. As to `C[C@H](CO)N1C[C@H](C)[C@H](CN(C)C(=O)Nc2ccccc2)Oc2ccc(NC(=O)CCN3CCOCC3)cc2CC1=O`, the call was inactive. Consider `O=C(C[C@H]1C=C[C@@H](NC(=O)Nc2cc(F)ccc2F)[C@H](CO)O1)NCCCN1CCOCC1`, for which the call was inactive. As for `COc1ccccc1-c1cnc2c(c1)C(=O)N([C@H](C)CO)C[C@H](C)[C@H](CN(C)Cc1cccnc1)O2`, the entry is “inactive”; as for `CCC(Oc1cccc(NC(=O)c2ccccc2[N+](=O)[O-])c1)C(=O)c1ccccc1` (stereo unspecified), “inactive”; as for `CC(C)CC#Cc1cnc2c(c1)C(=O)N([C@@H](C)CO)C[C@H](C)[C@@H](CN(C)C(=O)c1cccc(F)c1)O2`, “inactive”. As for `C[C@H](CO)N1C[C@H](C)[C@@H](CN(C)C)Oc2ncc(-c3cccc(F)c3)cc2C1=O`, the entry is “inactive”; as for `CCn1c(SCC(=O)Nc2sc3c(c2C#N)CCCC3)nnc1-c1ccccc1O`, “active”; as for `C[C@@H]1CN([C@@H](C)CO)C(=O)c2cc(Br)cnc2O[C@@H]1CN(C)C(=O)C1CCCCC1`, “inactive”. Turning to `C[C@H](CO)N1C[C@H](C)[C@H](CN(C)Cc2ccncc2)Oc2ccc(NC(=O)Cc3cn(C)c4ccccc34)cc2CC1=O`, the result was inactive. The result for `CCCN(C)C[C@H]1Oc2cc(-c3ccc(C)cc3)ccc2S(=O)(=O)N([C@H](C)CO)C[C@H]1C` reads “inactive”; that for `COc1cccc(-c2cnc3c(c2)C(=O)N([C@@H](C)CO)C[C@@H](C)[C@@H](CN(C)Cc2ccc(C(=O)O)cc2)O3)c1`, “inactive”.

With `Cc1ccc(-c2cnc3c(c2)C(=O)N([C@H](C)CO)C[C@@H](C)[C@@H](CN(C)C(=O)CN(C)C)O3)cc1`, the compound was called inactive. As for `O=[N+]([O-])c1ccccc1/C=C/CN1CCC(O)CC1`, the entry is “active”; as for `COC(=O)c1ccccc1NC(=O)CN(c1ccc2c(c1)OCCO2)S(C)(=O)=O`, “inactive”; as for `O=C(CCN1CCCCC1)N[C@@H]1C=C[C@@H](CC(=O)N2CCC(Cc3ccccc3)CC2)O[C@H]1CO`, “inactive”. As for `CO[C@H](CN(C)S(=O)(=O)c1ccc(C)cc1)[C@@H](C)CN(Cc1ccccc1Cl)[C@@H](C)CO`, the entry is “inactive”; as for `CCC(=O)N(C)C[C@@H]1Oc2ncc(C#Cc3ccccc3)cc2C(=O)N([C@@H](C)CO)C[C@H]1C`, “inactive”.

Regarding `C[C@@H]1CN([C@H](C)CO)C(=O)c2cc(C#CC3CCCC3)cnc2O[C@H]1CN(C)S(C)(=O)=O`, the result was inactive. With `Cc1cc2oc(C(=O)Nc3sc4c(c3C(=O)NCc3ccco3)CCC4)c(C)c2cc1C`, the outcome was active. Turning to `O=C(CSc1nccc(=O)[nH]1)Nc1cccc(Br)c1`, the compound was called inactive. The result for `C[C@@H]1CN([C@H](C)CO)C(=O)Cc2cc(NC(=O)Nc3ccc(F)cc3)ccc2O[C@@H]1CN(C)Cc1ccc2c(c1)OCO2` reads “inactive”; that for `C[C@H]1CN([C@@H](C)CO)S(=O)(=O)c2ccc(C3=CCCC3)cc2O[C@H]1CN(C)Cc1cccc(C(=O)O)c1`, “inactive”. As for `C[C@@H]1CN([C@H](C)CO)C(=O)c2cc(C#Cc3cccc(F)c3)cnc2O[C@H]1CN(C)Cc1ccccn1`, the entry is “inactive”; as for `O=C(CN1CCCC1)Nc1sc2c(c1C(=O)Nc1ccccc1)CCCC2`, “inactive”; as for `O=C(C[C@@H]1C=C[C@@H](NC(=O)c2ccccn2)[C@@H](CO)O1)NCc1cc(F)cc(F)c1`, “inactive”. Consider `C[C@H](CO)N1C[C@H](C)[C@H](CN(C)C(=O)C2CC2)OCc2ccccc2-c2ccccc2C1=O`, for which the call was inactive. As for `CC(=O)N[C@@H]1C=C[C@H](CC(=O)NCC2CCCCC2)O[C@H]1CO`, the compound was classed as inactive. Regarding `c1ccc2[nH]c(CSc3nc4ccccc4[nH]3)nc2c1`, the call was inactive. The result for `CCCN(C)C[C@@H]1Oc2ncc(-c3ccccc3F)cc2C(=O)N([C@@H](C)CO)C[C@@H]1C` reads “inactive”. As for `O=C(CSc1nnc(-c2ccccc2)n1-c1ccccc1)c1ccc(F)cc1`, the entry is “inactive”; as for `C[C@@H]1CCCCO[C@@H](CN(C)C(=O)c2ccccc2)[C@H](C)CN([C@@H](C)CO)C(=O)c2cc(NS(C)(=O)=O)ccc2O1`, “inactive”. On to `C[C@@H]1CN([C@@H](C)CO)C(=O)Cc2cc(NC(=O)Cc3ccccc3)ccc2O[C@H]1CN(C)Cc1ccc(C(=O)O)cc1`, for which the compound was classed as active. The result for `C[C@H](CO)N1C[C@H](C)[C@@H](CN(C)C(=O)C2CC2)Oc2ncc(-c3cccc(F)c3)cc2C1=O` reads “inactive”. The result for `COc1ccccc1S(=O)(=O)N[C@@H]1C=C[C@H](CC(=O)N2CCOCC2)O[C@@H]1CO` reads “inactive”; that for `C[C@@H]1CN([C@@H](C)CO)C(=O)c2cc(NS(C)(=O)=O)ccc2O[C@@H](C)CCCCO[C@@H]1CN(C)C(=O)c1ccccc1`, “active”; that for `CCC(=O)N(C)C[C@H]1Oc2ncc(-c3ccc(C)cc3)cc2C(=O)N([C@@H](C)CO)C[C@@H]1C`, “inactive”.

For `C[C@H](CO)N1C[C@H](C)[C@H](CN(C)C(=O)Nc2ccc(F)cc2)Oc2ccc(NC(=O)Cc3cn(C)c4ccccc34)cc2CC1=O`, the compound was called active. Consider `CC(=O)Nc1sccc1C(=O)NCc1ccco1`, for which the result was inactive. The result for `CCOC(=O)c1c(NC(=O)C(C)Oc2ccc3c(C)cc(=O)oc3c2)sc2c1CCC2` (stereo unspecified) reads “inactive”; that for `COc1ccccc1-c1cnc2c(c1)C(=O)N([C@@H](C)CO)C[C@@H](C)[C@H](CN(C)Cc1cccnc1)O2`, “inactive”; that for `C[C@H]1CN([C@@H](C)CO)C(=O)c2ccccc2-c2ccccc2CO[C@@H]1CN(C)C(=O)CCN(C)C`, “inactive”. As for `C[C@@H]1CN([C@@H](C)CO)S(=O)(=O)c2ccc(C3=CCCC3)cc2O[C@@H]1CN(C)Cc1ccncc1`, the entry is “inactive”; as for `COc1cccc(/C=C(\C#N)C(=O)Nc2c(C)n(C)n(-c3ccccc3)c2=O)c1`, “inactive”; as for `O=C(C[C@@H]1C=C[C@H](NC(=O)CCN2CCCCC2)[C@H](CO)O1)NCc1ccc(Cl)c(Cl)c1`, “inactive”. As for `C[C@H](CO)N1C[C@H](C)[C@H](CN(C)C(=O)c2cccnc2)Oc2ncc(C3=CCCC3)cc2C1=O`, the entry is “inactive”. Take `Cc1noc(C)c1NC(=O)N[C@H]1CC[C@H](CC(=O)N2CCCCC2)O[C@@H]1CO`: the compound was called inactive. With `O=C(C[C@H]1CC[C@H](NC(=O)C2CCC2)[C@@H](CO)O1)NCCCN1CCOCC1`, the outcome was inactive. With `CN(C)c1ccc(NC(=O)CN(C)S(=O)(=O)c2ccc(Br)cc2)cc1`, the compound was classed as inactive. The result for `Cc1cc(C)c(OCC(=O)Nc2cccnc2)c(Br)c1` reads “inactive”; that for `COc1ccccc1-c1cnc2c(c1)C(=O)N([C@@H](C)CO)C[C@H](C)[C@H](CN(C)CC1CCOCC1)O2`, “inactive”. In the case of `O=C(C[C@H]1C=C[C@@H](NC(=O)C2CC2)[C@H](CO)O1)NCC1CC1`, the compound was called inactive.
